Rab9 prom act – Rab9 promoter activation. Huh7 Rab9 promoter-luciferase reporter, luminescence, 24 h. Potency, µM (doses to about 9.22 µM), for inactives: top-dose activation, negative = inhibition, actives largely listed as activators. 2.8% of 320,000 active. AID 485297; note: % of control where 0% means no effect; nearly all actives have a fitted effect of over 60% in size
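Cells were plated at 1500 per well in reduced-serum medium with 10% FBS and left 2 h. Compound in DMSO was then added for 24 h at 37 °C. Reporter signal was read by luminescence after 10 min with luciferase detection reagent.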
SMN2 splice up – enhancers of SMN2 splice variant expression; HEK293 SMN2-luciferase splicing reporter, luminescence, 30-36 h; Potency, µM (doses to about 46.1 µM), without a hit: at the highest dose activity change, positive = activation, most hits filed as activators; 2.8% of 210,000 active; note: % of control where 0% means no effect; nearly all actives have a fitted effect of over 55% in size
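HEK293 cells carry an SMN2 […]–luciferase reporter in which exon 7 inclusion puts luciferase in frame. Cells were plated 10-12 h before compound addition, then incubated 30-36 h at 37C. ONE-Glo luminescence was read; sodium butyrate at 4.5 mM final served as control.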
ELG1 genotoxic – induces genotoxicity in HEK293T cells with luciferase-tagged ELG1; AID 504466; Potency, µM (top dose mostly 46 µM), for inactives: at the highest dose activity change, positive = activation, actives largely listed as activators; HEK293T ELG1-luciferase reporter, luminescence, 16 h; 1.3% of 330,000 active; note: % of control where 0% means no effect; nearly all actives have a fitted effect of over 60% in size
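Screening used a luciferase reporter fused to human ELG1 in HEK293T cells. Luminescence was read on a CCD plate imager after 16 hr exposure and 30 min ONE-Glo incubation.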
NPC1 promoter act – NPC1 promoter activation | Huh7 NPC1 promoter luciferase reporter, 24 h | Potency, µM (titrated, usually from 9.22 µM), inactives show at the top dose activation, most hits filed as activators | 2.4% of 320,000 active | AID 485313; note: % of control where 0% means no effect; nearly all actives have a fitted effect of over 60% in size
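Readout is luciferase luminescence, reflecting NPC1 promoter activation in stably transfected Huh7 cells after 24 h compound exposure at 37 °C in reduced-serum medium with 10% FBS.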
FLuc counter – counter-screen for miR-21 project: firefly luciferase inhibitors or activators | Potency, µM (titrated, usually from 57.5 µM), without a hit: top-dose activity change, negative = inhibition, hits mostly inhibitors | purified FLuc, Km substrates, luminescence inhibition | 6.9% of 360,000 active | P08659;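 note: plate controls were vehicle for no effect and reference inhibitor for full effect; nearly all actives have a fitted effect of over 55% in size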
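Purified P. pyralis luciferase, 10 nM final, with Km-level 10 uM D-luciferin and 10 uM ATP in 50 mM Tris acetate pH 7.5, 10 mM Mg acetate, 0.01% Tween-20, 0.05% BSA; 6-point qHTS titration about 60 µM downward; luminescence read.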
ELG1 DNA repair – inhibitors of ELG1-dependent DNA repair in HEK293T cells. Potency, µM (series often up to 46.1 µM), without a hit: at the top dose activity change, negative = inhibition, actives largely listed as inhibitors. HEK293T ELG1-luciferase reporter, luminescence, 16 h; DNA damage induced by 5-fluorouridine. 2.3% of 330,000 active; note: % is set by controls: 0 for no effect and ±100 for the full control effect; nearly all actives have a fitted effect of over 55% in size
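Quantitative HTS, concentration-response format. 2,000 cells/well co-treated with 5-fluorouridine and compound, 16 hr in 5% CO2 at 37 °C; ONE-Glo luminescence read after 30 min.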
ELG1 Luc conf – inhibits ELG1-dependent DNA repair in HEK293T cells, confirmed. 68% of 670 active. Potency, µM (doses to about 46.1 µM), for the others: at the top dose activity change, negative = inhibition, actives largely listed as inhibitors. shares compounds with ELG1 DNA repair. HEK293T ELG1-luciferase levels, luminescence; cells co-treated with 5-fluorouridine; note: % is set by controls: 0 for no effect and ±100 for the full control effect; nearly all actives have a fitted effect of over 55% in size
ELG1 MMS Luc – MMS-stimulated human ELG1 repair inhibition, confirmed | shares compounds with ELG1 DNA repair | 53% of 670 active | Potency, µM (series often up to 46.1 µM), inactives show top-dose activity change, negative = inhibition, hits mostly inhibitors | HEK293T luciferase-tagged ELG1 level, MMS stimulated | AID 624249; note: % is set by controls: 0 for no effect and ±100 for the full control effect; nearly all actives have a fitted effect of over 60% in size
ELG1 5FU viab – confirmation of ELG1 repair inhibitors: viability with 5FU; cell viability with 5-FU, ELG1-dependent repair; shares compounds with ELG1 DNA repair; AID 624250; Potency, µM (titrated, usually from 46.1 µM), inactives show top-dose activity change, negative = viability loss, hits mostly cytotoxic; 670 tested, under 10 active;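 note: ELG1-luc HEK293T cells cotreated with 5-fluorouridine at 10 µM final; viability measured 16 h after compound addition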
ELG1 MMS cell – confirmation of ELG1 repair inhibitors: viability with MMS. Potency, µM (doses to about 46.1 µM), without a hit: top-dose activity change, negative = viability loss, hits mostly cytotoxic. 33% of 670 active. shares compounds with ELG1 DNA repair. Cell viability with MMS, ELG1-dependent DNA repair;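 note: ELG1-luc HEK293T cells co-treated with 10 µM MMS; viability read 16 h after compound addition; % is set by controls: 0 for no effect and ±100 for the full control effect; nearly all actives have a fitted effect of over 60% in size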
Cell viab unstim – counter-screen for ELG1 repair inhibitors: unstimulated cell viability; 8% of 900 active; cell viability counter-screen, unstimulated, luminescence; Potency, µM (series often up to 45.9 µM), inactives show top-dose activity change, negative = loss of viability, most hits filed as cytotoxic; shares compounds with ELG1 DNA repair;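 note: compound exposure lasted 16 hours before reading; % is set by controls: 0 for no effect and ±100 for the full control effect; nearly all actives have a fitted effect of over 55% in size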
An asterisk follows results filed as active; ? = inconclusive; . = not tested or not shown. Compounds with a hit are over-represented: about 9.2% of the library has one in this group of screens. Calls come from the whole dose curve; as a rule, active = well fitted curve in the direction sought with a large enough effect; inconclusive = small, poorly fitted or top-dose-only effect, or another doubt; inactive = no such curve, though single readings can be large; an effect the other way counts as inactive or inconclusive. Potency is the fitted concentration of half-maximal effect.

SMILES | Rab9 prom act | SMN2 splice up | ELG1 genotoxic | NPC1 promoter act | FLuc counter | ELG1 DNA repair | ELG1 Luc conf | ELG1 MMS Luc | ELG1 5FU viab | ELG1 MMS cell | Cell viab unstim
CN(CC(=O)Nc1ccccc1Cl)C(=O)C1CSC2(C)CCC(=O)N12 (configuration not stated) | 1% | . | -4% | 3% | -6% | 9% | . | . | . | . | .
CC(C)(C)OC(=O)NCCCCCNC(=O)c1nc[nH]c1C(=O)NCC(=O)OCc1ccccc1 | . | . | -6% | . | . | 2.6µM* | 7.9µM* | 11µM* | -18% | 22µM* | 18µM*
CC(C)Nc1ncnc2ccc(Br)cc12 | -7% | -87% | -12% | -6% | 3% | 2.3µM* | 3.5µM* | 7.9µM* | -5% | 10µM* | ?
CCc1c(C)nc2ccc(Br)cc2c1SCCC#N | 1% | -24% | -10% | 1% | 0% | 4.1µM* | 7.1µM* | 16µM* | 15% | ? | -12%
COc1cc(NC(=O)c2cc(-c3ccccc3)nc3c2cnn3C(C)C)cc(OC)c1OC | . | . | -14% | . | . | 3.7µM* | 7.1µM* | ? | ? | ? | 25µM*
CC(OC(=O)c1ccc2c(c1)OCCO2)C(=O)NC1CCCCC1C (configuration not stated) | -2% | . | -4% | -1% | -1% | 1% | . | . | . | . | .
CCN(CC(=O)Nc1c(C(=O)OC)[nH]c2ccc(C)cc12)c1ccc2c(c1)OCO2 | -6% | . | -11% | 2% | -3% | 4.6µM* | 7.1µM* | ? | ? | -1% | ?
COc1ccc(S(=O)(=O)Nc2cccc3cccnc23)c([N+](=O)[O-])c1 | . | . | . | . | . | . | . | . | . | . | ?
S=c1[nH]nc(C2CCCCC2)n1/N=C/c1ccncc1 | 16% | -37% | -23% | 23% | -3% | 1.2µM* | 2.5µM* | 11µM* | -3% | -5% | -4%
O=C(CCN=C1NS(=O)(=O)c2ccccc21)N1CCc2ccccc2C1 | 1% | 11% | 4% | -3% | 0% | 2% | . | . | . | . | .
CN(CC(=O)Nc1cccc(F)c1)C(=O)c1cc([N+](=O)[O-])ccc1N1CCCCC1 | 7% | . | 1% | -7% | 1% | 4% | . | . | . | . | .
Nc1ccc2cccnc2c1 | . | . | . | . | . | . | . | . | . | . | -9%

Compound activity: PubChem, National Center for Advancing Translational Sciences (NCATS)
